From PubChem BioAssay (NCATS) come the findings set out here.

Structures are written as SMILES. Where “and” joins values, the source holds several entries; their conditions need not be identical. Equal values may be shown once. Records with an inconclusive call do not appear. Calls of active or inactive are those of the source. Unless noted, the call rests on the fitted dose curve; in most records, active means well fitted curve in the direction sought with a large enough effect; inconclusive means small, poorly fitted or top-dose-only effect, or another doubt; inactive means no such curve, though single readings can be large; an effect the other way counts as inactive or inconclusive.

The target in test [1] is Lysosomal acid glucosylceramidase (Homo sapiens) (UniProt P04062). As to the kind of experiment: Glucocerebrosidase-p2 (AID 348; in the data active means potency below about 10 µM; further: potency means the concentration at half of the fitted maximal effect). Particulars: purified GBA, blue fluorogenic substrate, 40 min. The method, boiled down: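 Compounds titrated from 0.6 nM upwards against 0.2 nM enzyme in pH 5.9 citric acid/KH2PO4, taurocholate, tween-20; blue fluorogenic substrate 80 uM, 40 min room temperature, stopped and read Ex 365/Em 440 for AC50.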
Chain of Lysosomal acid glucosylceramidase (Homo sapiens) (P04062 whole entry, looked up): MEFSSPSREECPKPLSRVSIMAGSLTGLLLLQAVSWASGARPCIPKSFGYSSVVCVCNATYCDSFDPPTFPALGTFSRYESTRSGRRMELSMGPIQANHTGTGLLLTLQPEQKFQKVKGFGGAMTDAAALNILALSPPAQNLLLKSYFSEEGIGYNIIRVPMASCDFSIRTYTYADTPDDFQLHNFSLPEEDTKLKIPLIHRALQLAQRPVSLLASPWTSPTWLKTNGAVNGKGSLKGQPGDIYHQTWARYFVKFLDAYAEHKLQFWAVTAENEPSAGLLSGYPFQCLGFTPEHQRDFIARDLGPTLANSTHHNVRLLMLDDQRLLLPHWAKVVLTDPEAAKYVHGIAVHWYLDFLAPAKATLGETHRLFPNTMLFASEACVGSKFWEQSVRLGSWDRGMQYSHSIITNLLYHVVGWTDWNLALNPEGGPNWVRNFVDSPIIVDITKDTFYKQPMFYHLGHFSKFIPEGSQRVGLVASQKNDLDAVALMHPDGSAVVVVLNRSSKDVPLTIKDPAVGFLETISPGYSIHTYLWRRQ

A short description of test [2]: Cell Viability - Jurkat (AID 426;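 active means dose-dependent loss of cell ATP signal giving a full or clear fitted curve, ranked by lower potency value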;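 further: potency means the concentration at half of the fitted maximal effect; cells exposed to compound for 40 hours at 37 °C before ATP read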). Particulars: qHTS. In a few lines: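 Jurkat (Clone E6-1) cells, 5000/well in complete medium, exposed to compounds for 40 hr at 37C; intracellular ATP measured by CellTiter-Glo luminescence after 20 min at room temperature. AC50 from Hill fits.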
A short description of test [3]: Cell Viability - SK-N-SH (AID 435; calls by dose curve;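 further: potency means the concentration at half of the fitted maximal effect; compound exposure lasted 40 h at 37 °C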). Particulars: SK-N-SH neuroblastoma cell viability qHTS. In a few lines: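 Human neuroblastoma line, 40 h exposure at 37 °C, ATP quantified via luciferase luminescence; DMSO and 100 uM tamoxifen define 0 and 100% inhibition for AC50 fitting.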
On the technique in general: Quantitative high-throughput screening tests each substance at several concentrations.

The nature of test [4]: Cell Viability - N2a (AID 540).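 Further: plate controls were DMSO alone for no effect and tamoxifen control for full effect; nearly all actives have a fitted effect of over 45% in size.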 As to conditions: N2a mouse neuroblastoma cell viability; at 92.2 µM (top of the series). In a few lines:
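Mouse neuroblastoma N2a cells, 1500/well, exposed to compounds 40 h at 37 °C in complete medium. Viability measured as cellular ATP by CellTiter-Glo luminescence; AC50 from Hill fits of concentration-response.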

Test [5] in a line: Cell Viability - H-4-II-E (AID 543). Further: on the % scale 0 is the no-effect control and ±100 the full control effect; nearly all actives have a fitted effect of over 35% in size. Particulars: H-4-II-E rat hepatoma viability; series mostly up to 92.2 µM. In a few lines: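 Rat hepatoma H-4-II-E cells, 1500 per well, treated 40 h at 37 °C in complete medium. Cellular ATP read by CellTiter-Glo luminescence; AC50 from Hill fits of concentration-response.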
Test [6] in a line: Cellular Toxicity (caspase-3) Jurkat (AID 655). Particulars: Jurkat caspase-3 activation, luminescence, DMSO = 0%, tamoxifen = 100%; at 92.2 µM (top of the series). The method, boiled down: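 qHTS in human Jurkat T-cell leukemia line: 16 hr compound treatment at 37 °C, caspase-3/7 activity measured by Caspase-Glo luminescence. AC50 derived from Hill equation.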
Test [7] in a line: MultiTox-Fluor Cytotoxicity Assay - LYMP1-003 - Dead Cells (AID 961).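 Further: 0% = DMSO and 100% = tetraoctylammonium bromide; nearly all actives have a fitted effect of over 70% in size.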 As to conditions: LYMP1-003 lymphoblastoid cells, dead-cell protease fluorescence; series mostly up to 92.2 µM. In a few lines: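 LYMP1-003 human lymphoblastoid cells (2500/well) exposed to compound 16 h at 37 C in complete medium; dead-cell protease read with bis-AAF-R110 fluorescence (Ex/Em 485/520) after 60 min at room temperature. Normalized to DMSO and 15 uM tetraoctylammonium bromide; AC50 from Hill fit.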

The nature of test [8]: Cell Viability - LYMP2-003 (AID 965).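 Further: cells exposed to compounds for 24 h before reading; 0% = DMSO only and full effect = 92 µM tetraoctylammonium bromide; nearly all actives have a fitted effect of over 50% in size.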 Particulars: LYMP2-003 lymphoblastoid cell viability; series mostly up to 92.2 µM. The method, boiled down:
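qHTS, human lymphoblastoid line, 2500 cells/well, complete medium. 24 h drug, 37 C. ATP-based luminescent readout; Hill-fit AC50.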

Test [9] is described as follows: Cell Viability - LYMP2-019 (AID 973).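 Further: cells exposed to compound for 24 h at 37 °C; nearly all actives have a fitted effect of over 55% in size.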 Further: potency means the concentration at half of the fitted maximal effect.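 On activity change, negative = cytotoxicity: 0% = DMSO alone and full effect = 92 µM tetraoctylammonium bromide.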 Particulars: LYMP2-019 lymphoblastoid cell line viability; series mostly up to 92.2 µM. In a few lines:
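Human lymphoblastoid LYMP2-019 cells (2500/well) preincubated 5 h at 37 C, then treated 24 h at 37 C in complete medium. Viability by CellTiter-Glo ATP luminescence after 30 min at room temperature; AC50 from Hill fits.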

Test [10] can be described thus: Cell Viability - LYMP2-007 (AID 979).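 Further: cells exposed to compound for 24 h before reading; 0% = DMSO only and the negative end = 92 µM tetraoctylammonium bromide; nearly all actives have a fitted effect of over 60% in size.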 As to conditions: LYMP2-007 lymphoblastoid cell viability; series mostly up to 92.2 µM. In a few lines:
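Human lymphoblastoid LYMP2-007 cells (2500/well) preincubated 5 h at 37 C, then treated 24 h at 37 C in complete medium. Viability by CellTiter-Glo ATP luminescence after 30 min at room temperature; AC50 from Hill fits.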

The target in test [11] is Peroxisome proliferator-activated receptor gamma (Homo sapiens) (UniProt P37231). Nature of the test: qHTS assay for small molecule agonists of peroxisome proliferator-activated receptor gamma signaling (AID 588536; active means well fitted curve in the direction sought with a large enough effect in the signal ratio, with a control signal flat, not every such curve was filed as active; the % refers to the signal ratio;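 further: 0% = DMSO basal wells and 100% = rosiglitazone at 2 µM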). As to conditions: HEK293 PPARg-UAS-bla, beta-lactamase ratio, 16 h, percent of rosiglitazone response, DMSO as zero; series mostly up to 76.7 µM. In a few lines:
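GeneBLAzer PPAR-gamma-UAS-bla HEK293 cells in 1% charcoal/dextran-treated FBS medium were treated 16 h at 37 C with compounds. Beta-lactamase activity was read by CCF4 ratio (460/530 nm). Response was normalized to 2 uM rosiglitazone (100%) and DMSO, then Hill-fitted for EC50 and efficacy.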

Test [12] has as its target Vitamin D3 receptor (Homo sapiens) (UniProt P11473). As to the kind of experiment: qHTS assay for small molecule agonists of vitamin D receptor signaling (AID 588543; calls by dose curve;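 further: 0% = DMSO basal and 100% = reference agonist control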). As to conditions: HEK293T VDR-UAS-bla, beta-lactamase ratio, 16 h; series mostly up to 76.8 µM. The method, boiled down: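 Measured: β-lactamase reporter activity (CCF4, 405 nm excitation, 460/530 nm emission) in HEK293T VDR-UAS-bla cells after 16 h compound exposure at 37 °C. Normalization against 50 nM 1α,25-dihydroxyvitamin D3 and DMSO; Hill-fit EC50.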

Test [13] can be described thus: qHTS assay for small molecule agonists of retinoid X receptor alpha signaling (AID 588544; calls by dose curve;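 on activation: 0% = DMSO basal wells and 100% = reference agonist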). Particulars: HEK293T RXRa-UAS-bla, beta-lactamase reporter, 18 h; 530 nm emission.
Test [14] deals with Retinoic acid receptor RXR-alpha (Homo sapiens) (UniProt P19793). The description is as above. As to conditions: HEK293T RXRa-UAS-bla, beta-lactamase reporter, 18 h; series mostly up to 76.7 µM.
Chain of Retinoic acid receptor RXR-alpha (Homo sapiens) (P19793 whole entry, looked up): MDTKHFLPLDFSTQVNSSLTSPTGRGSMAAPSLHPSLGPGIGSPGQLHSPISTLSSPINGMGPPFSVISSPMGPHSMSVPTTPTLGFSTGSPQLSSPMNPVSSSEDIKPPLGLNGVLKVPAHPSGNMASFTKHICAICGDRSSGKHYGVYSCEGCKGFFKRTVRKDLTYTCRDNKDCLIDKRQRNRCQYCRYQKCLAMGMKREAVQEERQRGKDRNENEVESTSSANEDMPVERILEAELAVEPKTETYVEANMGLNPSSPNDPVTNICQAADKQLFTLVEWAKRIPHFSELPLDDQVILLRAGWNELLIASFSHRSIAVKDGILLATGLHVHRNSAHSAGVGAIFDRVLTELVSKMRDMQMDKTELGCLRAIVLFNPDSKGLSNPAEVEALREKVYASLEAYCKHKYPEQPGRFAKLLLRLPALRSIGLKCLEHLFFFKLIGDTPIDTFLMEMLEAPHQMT
Test [15] concerns the target Nuclear receptor ROR-gamma (Homo sapiens) (UniProt P51449). As to the kind of experiment: qHTS assay for small molecule antagonists of the retinoid-related orphan receptor gamma (ROR-gamma) signaling pathway (AID 651802).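 Further: luciferase reporter luminescence driven by ROR response element; on the % scale 0 is the no-effect control and ±100 the full control effect; nearly all actives have a fitted effect of over 60% in size.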 Particulars: ROR-gamma antagonist cell reporter assay; series mostly up to 92.2 µM. In a few lines: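 CHO cells with TET-inducible ROR-gamma and RORE-luciferase reporter, dosed then doxycycline-induced. After 16 h at 37C, One-Glo luminescence read; decreased signal indicates antagonism.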

A short description of test [16]: qHTS assay for small molecule agonists of the antioxidant response element (ARE) signaling pathway measured by Nrf2-dependant transcriptional activity (AID 720636; active means well fitted curve in the direction sought with a large enough effect in the repeat runs; an effect the other way counts as inactive or inconclusive; further: % of control where 0% means no effect). As to conditions: ARE-luc HepG2, Nrf2 luciferase reporter, 16 h; series mostly up to 92.4 µM. In a few lines: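 We exposed ARE-luc HepG2 cells, seeded in assay medium with 1% dialyzed FBS and allowed 6 hr to adhere, to test compounds overnight (16 hr, 37 C) before measuring luciferase with ONE-Glo.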

Test [17] can be described thus: qHTS assay for small molecule agonists of the antioxidant response element (ARE) signaling pathway measured by Nrf2-dependant transcriptional activity - cell viability counter screen (AID 720653; active means well fitted curve in the direction sought with a large enough effect in the repeat runs; an effect the other way counts as inactive or inconclusive; further: on the % scale 0 is the no-effect control and ±100 the full control effect). Particulars: ARE-bla HepG2 viability, CellTiter-Glo ATP luminescence, 16 h; stronger effect = lower value. The method, boiled down:
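ARE-bla HepG2 cells treated with compounds for 16 h at 37C; this counter screen measures viability as intracellular ATP by CellTiter-Glo luminescence after 30 min at room temperature.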

For test [18], the target named is Muscarinic acetylcholine receptor M1 (Rattus norvegicus) (UniProt P08482). Nature of the test: qHTS Assay for Antagonists of Acetylcholine Muscarinic M1 Receptor: Measurement of IP-One Response (AID 944). Further: nearly all actives have a fitted effect of over 75% in size. Particulars: CHO-M1 cells, IP-One HTRF, antagonist mode; series mostly up to 46.1 µM. The method, boiled down:
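CHO cells stably expressing rat M1, pretreated 10 min with compound, then stimulated 30 min with carbachol at EC80 (200 nM) in LiCl-containing buffer pH 7.4; IP1 accumulation read by HTRF competition (665/620 nm).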

For test [19], the target named is Nuclear receptor subfamily 1 group I member 2 (Rattus norvegicus) (UniProt Q9R1A7). As to the kind of experiment: qHTS assay for small molecule activators of the rat pregnane X receptor (rPXR) signaling pathway (AID 651751; call rule not given here; further: 0% is about no effect). As to conditions: rPXR reporter cells, luciferase (One-Glo), 24 h.
Chain of Nuclear receptor subfamily 1 group I member 2 (Rattus norvegicus) (Q9R1A7 whole entry, looked up): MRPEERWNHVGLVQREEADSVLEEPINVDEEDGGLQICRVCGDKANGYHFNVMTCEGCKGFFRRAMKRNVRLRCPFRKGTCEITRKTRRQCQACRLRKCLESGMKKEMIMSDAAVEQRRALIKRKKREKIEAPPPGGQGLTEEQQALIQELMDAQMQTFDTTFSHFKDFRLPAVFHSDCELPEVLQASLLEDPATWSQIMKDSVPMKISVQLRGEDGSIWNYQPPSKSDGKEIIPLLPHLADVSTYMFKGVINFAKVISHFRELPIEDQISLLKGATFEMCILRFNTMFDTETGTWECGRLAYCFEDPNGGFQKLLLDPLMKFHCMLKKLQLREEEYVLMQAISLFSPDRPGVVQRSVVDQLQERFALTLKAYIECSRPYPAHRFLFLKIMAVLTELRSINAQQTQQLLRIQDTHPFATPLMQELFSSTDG
Test [20] deals with Thyroid hormone receptor beta (Homo sapiens) (UniProt P10828). As to the kind of experiment: qHTS assay for small molecule agonists of thyroid hormone receptor beta signaling (AID 588545; calls by dose curve;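 further: 0% = DMSO only and 100% = 10 nM T3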). Particulars: TR-UAS-bla GripTite HEK 293, beta-lactamase ratio, agonist mode, 18 h, percent of T3 response, DMSO as zero; series mostly up to 76.7 µM. The method, boiled down:
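TR-UAS-bla GripTite HEK 293 cells (2500/well, medium with 2% charcoal/dextran FBS) were treated in agonist mode for 18 h at 37 C, titrated. Beta-lactamase was read by CCF4 ratio after 2 h; normalized to 10 nM T3 (100%) and DMSO, Hill-fitted for EC50 and efficacy.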

Chain of Muscarinic acetylcholine receptor M1 (Rattus norvegicus) (P08482 whole entry, looked up): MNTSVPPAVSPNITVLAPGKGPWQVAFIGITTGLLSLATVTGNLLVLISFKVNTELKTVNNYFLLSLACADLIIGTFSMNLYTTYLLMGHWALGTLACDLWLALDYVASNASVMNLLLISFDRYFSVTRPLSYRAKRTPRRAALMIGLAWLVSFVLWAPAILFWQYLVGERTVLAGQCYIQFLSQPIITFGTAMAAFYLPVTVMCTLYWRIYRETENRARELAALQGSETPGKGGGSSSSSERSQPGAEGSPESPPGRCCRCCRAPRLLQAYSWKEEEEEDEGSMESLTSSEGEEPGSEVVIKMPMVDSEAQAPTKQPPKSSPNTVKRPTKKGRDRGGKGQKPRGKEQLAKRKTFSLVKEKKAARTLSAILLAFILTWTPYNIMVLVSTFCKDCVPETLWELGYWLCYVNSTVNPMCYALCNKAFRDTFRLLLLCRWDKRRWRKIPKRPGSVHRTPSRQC
Chain of Nuclear receptor ROR-gamma (Homo sapiens) (P51449 whole entry, looked up): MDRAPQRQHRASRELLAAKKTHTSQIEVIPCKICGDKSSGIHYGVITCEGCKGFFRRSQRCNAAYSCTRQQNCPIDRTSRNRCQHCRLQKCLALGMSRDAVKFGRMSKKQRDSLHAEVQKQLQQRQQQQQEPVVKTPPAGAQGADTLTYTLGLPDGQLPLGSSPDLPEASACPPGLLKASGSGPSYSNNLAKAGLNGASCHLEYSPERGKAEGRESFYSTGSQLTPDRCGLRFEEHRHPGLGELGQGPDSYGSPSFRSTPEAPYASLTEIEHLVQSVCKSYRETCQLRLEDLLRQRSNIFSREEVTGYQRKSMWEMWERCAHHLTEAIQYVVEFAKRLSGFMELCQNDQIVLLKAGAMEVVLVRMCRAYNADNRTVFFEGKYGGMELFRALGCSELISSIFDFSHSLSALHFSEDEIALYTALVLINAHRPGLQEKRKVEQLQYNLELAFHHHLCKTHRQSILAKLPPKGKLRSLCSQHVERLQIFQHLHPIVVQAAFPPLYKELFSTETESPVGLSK
Chain of Peroxisome proliferator-activated receptor gamma (Homo sapiens) (P37231 whole entry, looked up): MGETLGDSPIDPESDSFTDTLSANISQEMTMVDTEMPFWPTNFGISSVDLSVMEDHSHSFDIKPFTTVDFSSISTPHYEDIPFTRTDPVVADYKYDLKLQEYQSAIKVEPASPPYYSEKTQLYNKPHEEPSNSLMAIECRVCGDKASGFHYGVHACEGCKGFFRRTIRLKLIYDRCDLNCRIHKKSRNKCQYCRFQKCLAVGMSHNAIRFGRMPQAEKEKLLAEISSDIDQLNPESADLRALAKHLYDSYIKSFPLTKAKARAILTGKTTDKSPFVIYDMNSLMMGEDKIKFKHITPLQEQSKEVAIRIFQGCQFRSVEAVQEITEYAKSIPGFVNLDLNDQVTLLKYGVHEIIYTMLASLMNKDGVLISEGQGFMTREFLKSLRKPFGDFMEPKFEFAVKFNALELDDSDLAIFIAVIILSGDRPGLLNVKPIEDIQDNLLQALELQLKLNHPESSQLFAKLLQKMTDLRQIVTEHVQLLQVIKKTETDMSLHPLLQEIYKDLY
Chain of Vitamin D3 receptor (Homo sapiens) (P11473 whole entry, looked up): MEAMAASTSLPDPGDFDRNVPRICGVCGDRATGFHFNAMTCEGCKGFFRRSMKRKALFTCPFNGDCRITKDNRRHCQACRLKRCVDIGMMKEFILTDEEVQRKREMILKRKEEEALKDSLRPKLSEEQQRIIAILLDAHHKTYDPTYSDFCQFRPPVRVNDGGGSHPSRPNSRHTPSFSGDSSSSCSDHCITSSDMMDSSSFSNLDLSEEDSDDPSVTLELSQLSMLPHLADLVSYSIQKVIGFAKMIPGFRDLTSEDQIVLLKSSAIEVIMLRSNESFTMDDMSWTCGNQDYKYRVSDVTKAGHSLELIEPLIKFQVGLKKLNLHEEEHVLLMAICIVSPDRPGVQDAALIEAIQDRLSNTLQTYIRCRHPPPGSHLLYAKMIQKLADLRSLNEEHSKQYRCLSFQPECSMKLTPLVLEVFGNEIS
Chain of Thyroid hormone receptor beta (Homo sapiens) (P10828 whole entry, looked up): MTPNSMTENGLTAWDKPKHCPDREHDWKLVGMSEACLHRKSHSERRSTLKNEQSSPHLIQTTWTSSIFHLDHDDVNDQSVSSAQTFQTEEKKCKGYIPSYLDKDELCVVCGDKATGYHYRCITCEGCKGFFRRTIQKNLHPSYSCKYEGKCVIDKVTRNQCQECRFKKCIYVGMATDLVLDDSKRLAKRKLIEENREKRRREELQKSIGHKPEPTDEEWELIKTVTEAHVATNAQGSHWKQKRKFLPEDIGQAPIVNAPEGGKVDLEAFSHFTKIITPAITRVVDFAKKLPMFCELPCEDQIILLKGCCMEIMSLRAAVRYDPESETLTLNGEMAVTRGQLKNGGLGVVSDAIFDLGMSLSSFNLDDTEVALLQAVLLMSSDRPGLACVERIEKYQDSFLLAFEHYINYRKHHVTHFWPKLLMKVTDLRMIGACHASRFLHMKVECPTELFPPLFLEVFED

With `O=C(Nc1cccc(F)c1)N1CCC2(CC1)CCN(C(=O)Oc1ccccc1)CC2`, the Potency in [1] was > 11.4 µM (inactive).

Regarding `CCNc1nc(Cl)nc(NC(C)C)n1`, the Potency in test [2] and in test [3] was > 92 µM (inactive) throughout. For the same compound, the activity change, negative = cytotoxicity in [4] is -4.9% (inactive). The Potency result in [5], in [7], in test [8], in [9], in [10] and in [14] was “inactive” throughout. In addition, the Potency entry in [15] was “inactive”. In test [6], the caspase-3 activation is 0.071% (inactive). Further, the outcome in test [11], in test [12] and in test [16] was inactive. Further, the max response was 15.9% and 26.8% in test [13]; 5.56% (inactive) and -9% (inactive) in test [17].

As to `COc1ccc2c(c1OC)C(=O)O[C@H]2[C@H]1c2cc3c(cc2CCN1C)OCO3`, the Potency entry in [18] was “inactive”.

On to `CCc1cccc(CC)c1N(COC)C(=O)CCl`, for which the Potency was 54 µM (active) in test [2], > 92 µM (inactive) in test [3] and 50.1 µM (active) in test [9]. Besides, the activity change, negative = cytotoxicity in test [4] was -5.69% (inactive). The Potency result in [7] and in test [14] was “inactive” in each case. The result in test [11] and in test [12] was inactive. The max response in [13] was 19.2%; in test [17] it was 6.28% (inactive) and -3.56% (inactive); in [19], -3.94% (inactive) and -1.3% (inactive).

In the case of `O=C(O)CNCP(=O)(O)O`, the Potency in test [1] is > 11.4 µM (inactive).

With `CNC(=O)O/N=C/C(C)(C)SC`, the Potency in test [2] and in test [3] was > 92 µM (inactive) each time. In addition, the activity change, negative = cytotoxicity in test [4] is -2.66% (inactive). Moreover, the Potency entry in test [5], in test [7], in test [8], in test [9], in test [10] and in [14] was “inactive” throughout. In addition, in [15], the Potency entry is “inactive”. Moreover, the caspase-3 activation in test [6] was -0.602% (inactive). The result in [11], in [20] and in test [16] was inactive. The max response in [13] is -12.4% and 19.1% and 1.84%; in test [17], 2.17% (inactive) and 5.56% (inactive).

For the compound `CS(=N)(=O)CC[C@@H](N)C(=O)O` (stereo not given in full), the Potency result in test [18] is “inactive”.

On to `O=C(Oc1ccccc1)N1CCC2(CCCN(C(c3ccccc3)c3ccccc3)C2)CC1`, for which the Potency in test [1] is > 11.4 µM (inactive).

Regarding `C=CCc1ccc(OC)cc1`, the Potency in [2] and in [3] was > 92 µM (inactive) in each case. Also, the activity change, negative = cytotoxicity in [4] is -8.37% (inactive). For the same compound, the Potency result in test [5], in [7], in test [8], in test [9], in [10] and in [14] was “inactive” throughout. The Potency entry in test [15] is “inactive”. Also, the caspase-3 activation in [6] is 0.324% (inactive). For the same compound, the result in test [11] and in test [16] was inactive. Moreover, the values for the max response in test [13] and in test [19] were -5.04% and 0.607% (inactive), respectively.

For the compound `C#CCN(C)[C@@H](C)Cc1ccccc1`, the Potency entry in test [18] was “inactive”.

In the case of `Cc1nc2cnc(N3CCNCC3)nc2n(C)c1=O`, the Potency in [1] was > 11.4 µM (inactive).
